The text below walks through data of the OligoGym collection.
Also: reference of the scale not given here.

One experiment addresses ZNF708. In words: pooled miR-30 sensor sort-seq; sequence = guide strand. As to conditions: shRNA.
In turn, TTTCTTGTGATTAGTAAGGTTT registered a sensor-assay potency score (higher = more potent) of -0.453.

In turn, TTGAAAATACACTAAAAGCTTT gave a sensor-assay potency score (higher = more potent) of -0.61.

Sequence TTTCTAGTAAGAATTATCTTAC had a sensor-assay potency score (higher = more potent) of -0.946.

In turn, TTTTCTAGTAAGAATTATCTTA showed a sensor-assay potency score (higher = more potent) of -0.389.

On to TTATCTTATGATTCGTAAGGTT, for which the sensor-assay potency score (higher = more potent) was -0.564.

The target of another experiment is ZNF718. Described as above. The settings on record: shRNA.
Sequence TATCTTATCTTATCTTTGTTTG returned a sensor-assay potency score (higher = more potent) of -1.2.

Turning to TTATGTGTCGTAAGAGTTGTGG, the sensor-assay potency score (higher = more potent) turned out to be 0.343.

Consider TAATTCTATTATAACCACCTTT, for which the sensor-assay potency score (higher = more potent) is -0.203.

Regarding TTAAATTCTCATGTCCACGTTT, the sensor-assay potency score (higher = more potent) is -0.266.

TCTATTATAACCACCTTTCTGC came in with a sensor-assay potency score (higher = more potent) of -0.0639.

ATTTGTAGTATTTTTGTGCAGA: the sensor-assay potency score (higher = more potent) was -0.171.

Take TTTTGTGTTGAGTTAGGCGTGA: the sensor-assay potency score (higher = more potent) came out at 0.0879.

Consider ATATCTTATCTTATCTTTGTTT, for which the sensor-assay potency score (higher = more potent) is -0.436.

In turn, TTTATCTACAGTGTGAATTTTC had a sensor-assay potency score (higher = more potent) of -0.972.

Regarding TTATGTTTAGCAAAGTCTGAGG, the sensor-assay potency score (higher = more potent) is -0.614.

A further experiment has as its target ZNF77. The description is as above. The settings on record: shRNA.
With TAAAGTAAGTGGGACATCCGAA, the sensor-assay potency score (higher = more potent) was -0.639.

Take TAGACCAGGAATCACTTCCTGT: the sensor-assay potency score (higher = more potent) was -0.274.

In turn, TAACATAAATGTAACAATCCAA returned a sensor-assay potency score (higher = more potent) of -0.347.

Take TAATACATAAAGGTCTTCCCAC: the sensor-assay potency score (higher = more potent) was -0.234.

As to TTACGGTTGAACACTCTCCCAG, the sensor-assay potency score (higher = more potent) was -0.487.

Regarding TTAGGTACAAAATAAGTGCTAT, the sensor-assay potency score (higher = more potent) worked out at 0.0583.

For the sequence TACAATTTCTTCATCATTGGAT, the sensor-assay potency score (higher = more potent) amounted to 0.581.

In turn, TATGTCACAGATGCTGTCCTTG returned a sensor-assay potency score (higher = more potent) of -0.213.

TTTTCTCCAAAAATAGACCAGG: the sensor-assay potency score (higher = more potent) was -0.35.

As for TAAATGTAACAATCCAAGGAGG, the sensor-assay potency score (higher = more potent) is -0.849.

TTCGGTAGGGTAACTCTTGTGC returned a sensor-assay potency score (higher = more potent) of 0.248.

Regarding TTCCACATTTCTGACATTCATA, the sensor-assay potency score (higher = more potent) was -1.1.

A further experiment concerns the target ZNF829. Described as above. The settings on record: shRNA.
Regarding TTCATCTGTATGGATTCTCTGA, the sensor-assay potency score (higher = more potent) was determined as 0.0212.

As for TTCTACATTCTTCACATTCATA, the sensor-assay potency score (higher = more potent) was -1.09.

TTGTAGAAGTTCATCATGCATT came in with a sensor-assay potency score (higher = more potent) of -0.541.

Turning to TTCTCCAACATCACTTCTTTGT, the sensor-assay potency score (higher = more potent) is -0.439.

For the sequence TTCTTCACATTCATAGAGCTTC, the sensor-assay potency score (higher = more potent) was -0.0675.

Take TTGACTGAAATGTCTCTTCTTT: the sensor-assay potency score (higher = more potent) turned out to be 0.505.

As to TACTTGACTGAAATGTCTCTTC, the sensor-assay potency score (higher = more potent) stood at 0.284.

TGAACTACAACTAAAAGCCTTG returned a sensor-assay potency score (higher = more potent) of -0.242.

For TAATATTTTGGTCTCACACATT, the sensor-assay potency score (higher = more potent) is -1.12.

TTGAGCAATACTTAAAGGCTTT had a sensor-assay potency score (higher = more potent) of -0.25.

TTGAATAAGTTCTGAGCTCTGA gave a sensor-assay potency score (higher = more potent) of 0.585.

TTTACCAGTGTGAATCCTCTGA registered a sensor-assay potency score (higher = more potent) of 0.327.
